PNC assembly inh: inhibitors of perinucleolar compartment assembly. PC3M PTB-GFP, PNC prevalence imaging, 16 h; hits give low values. activity change (PNC), negative = inhibition, % at 10 µM. 140,000 tested, 3.1% active. AID 2417;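 active = readout at or below -70, meaning at least 70% loss of cells showing the perinucleolar compartment, a nuclear body marking cancer cells; inconclusive = readout between -30 and a set limit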;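 also: plate controls were DMSO wells for no effect and camptothecin positive control wells for full effect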
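Read-out is percentage of cells bearing a perinucleolar compartment, from automated 20x imaging of fixed, Hoechst-stained PC3M PTB-GFP cells. Cells were seeded 4 h, then exposed 16 h to compound (23 nl of library stock) in duplicate plates.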
ALDH1A1 inh: inhibitors of human aldehyde dehydrogenase 1A1. P00352. Purified ALDH1A1, NADH fluorescence, propionaldehyde substrate. Potency, µM (series often up to 75.3 µM), for inactives: at the top dose activity, negative = inhibition, usual class: inhibitors. 220,000 tested, 7.3% active. AID 1030;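 also: potency is read from the fitted curve at half-maximal effect; plate controls were no enzyme wells and a reference inhibitor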
HPGD inh: blocks human HPGD enzyme activity; purified HPGD, NADH fluorescence kinetic, PGE2 substrate; Potency, µM, without a hit: top-dose activity change, negative = inhibition, actives largely listed as inhibitors; 150,000 tested, 4.3% active; AID 894; also: potency is read from the fitted curve at half-maximal effect
Target sequence (P15428 whole entry, looked up): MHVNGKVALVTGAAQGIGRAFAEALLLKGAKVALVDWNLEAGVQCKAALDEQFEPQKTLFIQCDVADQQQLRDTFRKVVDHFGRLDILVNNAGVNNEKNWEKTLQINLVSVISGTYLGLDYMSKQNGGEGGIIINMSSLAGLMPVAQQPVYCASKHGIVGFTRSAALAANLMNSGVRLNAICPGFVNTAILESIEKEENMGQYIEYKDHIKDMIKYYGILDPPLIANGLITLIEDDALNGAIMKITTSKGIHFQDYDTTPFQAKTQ
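NADH formation kinetics: reaction with 30 uM PGE2 and 1 mM NAD+ (final), 20 nM enzyme, Tris-HCl pH 8 with Tween 20, after 15 min compound preincubation at room temperature. Fluorescence change, last versus first of five reads.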
Numbers without * were called inactive; ? = inconclusive; / = no result given; ! = not confirmed by another sample; [ ] = another dose, or the depositor's remark. Hits are enriched below; roughly 11% of the tested compounds scored in any of these assays. Unless noted, calls follow the shape of the dose curve; as a rule, active = well fitted inhibition curve with a large enough effect (not every such curve was filed as active); inconclusive = small, poorly fitted or top-dose-only effect, or another doubt; inactive = no such curve, though single readings can be large or run the other way. Unless noted, % is scaled to controls: 0 for no effect and ±100 for the full control effect.

SMILES	PNC assembly inh	ALDH1A1 inh	HPGD inh
C/C(=N/NC(=O)CC1N=C(Cc2ccccc2)NNC1=O)c1cccnc1 (stereo not given)	/	4.3%	/
O=S(=O)(N/N=C/c1ccc(N2CCOCC2)cc1)c1ccccc1	/	10µM*	/
CCc1nc2ccccc2c(C(=O)OCC(=O)C(C)(C)C)c1C	/	-5.9%	/
COc1ccc(C(=O)NC(=S)Nc2cccc(NC(=O)c3ccco3)c2)cc1[N+](=O)[O-]	-6.0	3.55µM*	-7.8%
CCCc1nc(SCc2ccccc2Cl)n[nH]1	8.0	-4.2%	12.6µM*
CC(OC(=O)C1CCN(S(=O)(=O)c2ccc(Cl)cc2)CC1)C(=O)N1CCc2ccccc21 (stereo not given)	18.9	-8.4%	-11.8%
Cn1c(=O)c2c(nc(CN3CCN(C(=O)c4ccco4)CC3)n2Cc2ccccc2)n(C)c1=O	?	12.6µM*	-5.0%
COC(=O)N1CCC[C@@]2(CCN(C(=O)Nc3cccc(C#N)c3)C2)C1	/	-6.3%	-2.2%
CCC(=O)N(CCC(c1ccco1)c1ccccc1OC)Cc1cccs1 (stereo not given)	-19.4	?	-15.6%
COc1ccc(C(=O)Nc2cc(C)on2)cc1[N+](=O)[O-]	/	0.4%	/
CCC(=O)Nc1cccc(NC(=S)NC(=O)c2cccc(C)c2)c1	18.6	25.1µM*	-8.5%
COCn1c2ccccc2c2nnc(C(=O)O)nc21	/	5.7%[13.5 µM]	/
Cc1cc(CNC(=O)[C@@H]2C[C@H]2[C@@H](NP(=O)(c2ccccc2)c2ccccc2)c2ccccc2)nn1C	/	-0.5%	-17.7%
O=C(Nc1cc(S(=O)(=O)N2CCCCC2)ccc1O)c1ccccc1NS(=O)(=O)c1ccc(F)c(F)c1	?	-4.9%	-15.6%
Cc1ccn2c(C(=O)N/N=C\c3cccs3)c(C)nc2c1	?	?	-18.6%
COc1ccc(C(=O)/C=C2/c3ccccc3CC(C)(C)N2C)cc1OC	-2.8	23.8µM*	-9.5%
O=C(c1cc(=O)c2ccccc2o1)N1CCCc2ccccc21	?	?	-15.9%
Cn1c(=O)c2c(nc(CN3CCN(Cc4ccccc4)CC3)n2Cc2cccc(Cl)c2)n(C)c1=O	-16.2	?	5.5%
CCOC(=O)C1CCCN(C2CC(=O)N(c3ccc(C)cc3)C2=O)C1 (stereo not given)	44.3	-7.8%	-5.4%
CC(C)CN(C)C(=O)CCc1nnc(Cc2cccc(C(F)(F)F)c2)o1	/	2.8%	/
Cc1ccc(NC(=O)c2cc(N3C(=O)C=CC3=O)ccc2Cl)cc1C	2.4	2.24µM*	3.16µM*
CCC/C=C(\CCC)C(NC(=O)c1ccc(C(F)(F)F)cc1)c1ccccc1 (stereo not given)	/	-2.0%	-16.1%
CC(=O)N1N=C(c2ccccc2)CC1c1cn(Cc2ccccc2)c2ccccc12 (stereo not given)	?	28.2µM*	-13.5%
Cc1ccccc1NC(=O)c1ccc(S(=O)(=O)N(C)C)cc1	-6.4	9.5%	-3.3%
COC(=O)[C@@H]1CC[C@H](C)[C@@H](c2ccc(C)cc2)N1C(=O)c1ccc(/C=N\O[C@@H](C)c2cn([C@H]3COC[C@H]3O)nn2)cc1	/	-0.4%[13.5 µM]	/
SMILES	PNC assembly inh	ALDH1A1 inh	HPGD inh
COc1ccccc1N1CCN(C(=O)CN(C)S(=O)(=O)c2ccc3c(c2)c(=O)n(C)c(=O)n3C)CC1	/	-2.4%	/
CCN(c1ccccc1)S(=O)(=O)c1cc(C(=O)Nc2ccc(Br)cc2)ccc1F	14.0	28.2µM*	?
CCCCCC(=O)N/N=C(\C)c1ccc(N2CCCCC2)cc1	-4.7	?	-21.8%
CC1=CC2=NC(=O)/C(=C\c3cccn3CCOc3cc(C)ccc3C)C(=N)N2O1	-11.0	-8.9%	-10.4%
O=C(CCNC(=O)c1ccccc1)Nc1ccc(F)c(Cl)c1	?	7.1%	-6.7%
O=C(O)c1ccccc1C(=O)Nc1ccccc1	8.8	?	-16.4%
CCOC(=O)C1=C(N)OC2=C(C(=O)CC(C)(C)C2)C1C1CCCCC1 (stereo not given)	10.7	-0.1%	-3.8%
Cc1ccc(O)c(C(=O)c2cnc3onc(-c4ccc(F)cc4)c3c2)c1	-20.7	14.1µM*	12.6µM*
C=CCC1CCCC(=O)N2CCCC12 (stereo not given)	/	-3.2%[120 µM]	-8.5%
N=C1C(c2ccccc2)=C(O)C2CCc3ccccc3N12 (stereo not given)	-7.4	8.3%	15.8µM*
COc1cc2c(cc1NC(=O)c1cc(-c3ccccn3)nc3ccccc13)oc1ccccc12	31.5	7.1%	-14.1%
O=C(C1CCN(c2nnnn2-c2ccccc2)CC1)N1CCN(c2ccccc2)CC1	-18.8	10µM*	-3.0%
O=C(C[N+]1(CC#Cc2ccccc2)CCCCC1)c1ccccc1	/	8.91µM*	/
O=S(=O)(N/N=C/c1ccc(OC2CSC2)cc1)c1ccccc1	9.4	?	-11.8%
CCOc1ccc(NC(=O)C2CCN(C(=O)NCc3ccccc3)CC2)cc1	?	9.7%	-7.4%
Cc1nn(-c2ccc(F)cc2)c2sc(C(=O)N3CCCCCC3)cc12	9.8	35.5µM*	15.8µM*
O=C1CCCS(=O)(=O)c2ccccc21	/	8.3%	/
CN1C(=S)N(c2ccccc2)C(=O)/C1=C/c1ccco1	?	12.6µM*	-20.6%
CCC(=O)Oc1oc(-c2ccccc2)nc1C=Nc1ccccc1OC	1.7	?	?
CCOC(=O)c1ccoc1CSCc1ccc(C(=O)OC)o1	?	25.1µM*	-18.2%
CN[C@]1(C)[C@H]2CC[C@@H](C2)C1(C)C	/	-10.1%[20.9 µM]	4.8%
Cc1ccc(CNC(=O)/C=C/c2ccc(Br)o2)cc1	45.8	3.55µM*	-27.9%
Cc1ccc(C(=O)CSc2ccc(-c3cccnc3)nn2)cc1	/	5.9%	/
O=c1[nH]c(=O)n([C@H]2C[C@H](O)[C@@H](CO)O2)cc1/C=C/Br	/	3.0%	-18.4%
S=c1[nH]nc(-c2ccccn2)n1/N=C/c1ccc(Br)s1	7.9	?	7.94µM*
SMILES	PNC assembly inh	ALDH1A1 inh	HPGD inh
CCCOc1ccc(NC(=O)C(=O)NCCCn2ccnc2)cc1	6.8	7.9%	-10.0%
COc1cc2cc(CN(Cc3nnnn3Cc3ccccc3)CC3CCCO3)c(=O)[nH]c2cc1OC (stereo not given)	-1.5	?	?
O=C(NCCN1CCOCC1)c1sc2ccccc2c1Cl	/	6.9%	/
COc1ccc(CCN(Cc2cc3cccc(C)c3n3nnnc23)C(=O)c2ccncc2)cc1OC	/	1.6%	/
CSc1nnc(NC(=O)C2CCCCC2)s1	-23.6	3.3%	-4.4%
COc1ccccc1-n1cc(C(=O)N2CCCC(CO)(Cc3ccccc3C)C2)cn1 (stereo not given)	/	1.3%	/
CC(C(=O)Nc1ccccn1)N1C(=O)C2C3C=CC(C3)C2C1=O (stereo not given)	-7.8	25.1µM*	/
Cc1ccc(C)n1-c1cccc(NC(=O)c2ccccc2)c1	28.0	12.3%	-10.3%
Cc1ccccc1C(=O)Nc1cccc(NC(=S)NC(=O)c2cccs2)c1	22.7	?	-8.2%
CCOC(=O)Cn1nc(C)cc1NC(=O)c1cccnc1	/	7.2%	/
CC(=O)N1CCc2cc(S(=O)(=O)N3CCOCC3)ccc21	-18.9	7.5%	-3.6%
Cc1ccc(S(=O)(=O)Cn2nnnc2CN2CCCC3(CCCCC3)C2)cc1	14.8	15.8µM*	-13.1%
CCOc1cc(/C=N/NC(N)=S)cc(Br)c1OCc1ccccc1C	-12.6	1.26µM*	-21.9%
Cn1c(=O)c2c(nc(CN3CCN(C(=O)c4ccco4)CC3)n2Cc2cccc(Cl)c2)n(C)c1=O	?	14.1µM*	-1.8%
COC(=O)C1=C(C(=O)OC)[C@@H]2N(Cc3ccccc3)c3ccccc3[C@@]23C[C@@H](C(=O)OC)N(C(=O)NCc2ccccc2)C3=C1	/	4.5%	-3.7%
COc1cc(CN2CCC(N3CCC(C(=O)N4CCCC4)CC3)CC2)cc2c1OCO2	/	3.1%	/
